Experiments:
[1] = target: Tyrosine-protein kinase receptor UFO (Homo sapiens) (UniProt P30530); settings: at 1 µM
[2] = target: Tyrosine-protein kinase Blk (Homo sapiens) (UniProt P51451); settings: at 0.1 µM
[3] = target: Tyrosine-protein kinase Blk (Homo sapiens) (UniProt P51451); settings: at 1 µM
[4] = target: T1, Cytoplasmic tyrosine-protein kinase BMX (Homo sapiens) (UniProt P51813); settings: at 0.1 µM
T1 sequence (whole entry): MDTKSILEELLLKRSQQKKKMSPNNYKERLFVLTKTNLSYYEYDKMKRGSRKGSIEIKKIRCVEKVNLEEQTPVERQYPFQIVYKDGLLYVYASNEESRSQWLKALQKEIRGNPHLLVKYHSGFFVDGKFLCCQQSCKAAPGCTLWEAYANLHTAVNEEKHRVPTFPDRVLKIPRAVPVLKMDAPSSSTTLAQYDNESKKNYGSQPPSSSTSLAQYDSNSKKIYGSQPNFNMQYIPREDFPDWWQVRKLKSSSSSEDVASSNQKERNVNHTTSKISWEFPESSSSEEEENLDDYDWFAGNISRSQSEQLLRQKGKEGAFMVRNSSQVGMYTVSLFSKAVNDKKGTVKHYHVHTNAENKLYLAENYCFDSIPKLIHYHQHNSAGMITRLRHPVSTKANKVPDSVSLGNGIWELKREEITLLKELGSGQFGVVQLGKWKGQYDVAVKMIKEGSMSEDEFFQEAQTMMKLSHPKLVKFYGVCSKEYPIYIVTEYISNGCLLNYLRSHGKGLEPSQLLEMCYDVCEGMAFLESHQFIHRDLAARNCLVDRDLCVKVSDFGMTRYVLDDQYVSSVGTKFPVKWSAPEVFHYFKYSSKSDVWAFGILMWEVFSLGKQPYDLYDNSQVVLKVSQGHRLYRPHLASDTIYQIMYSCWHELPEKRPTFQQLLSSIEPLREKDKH

[5] = target: T1, Cytoplasmic tyrosine-protein kinase BMX (Homo sapiens); settings: at 1 µM
[6] = target: Protein-tyrosine kinase 6 (Homo sapiens) (UniProt Q13882); settings: at 0.1 µM
[7] = target: Protein-tyrosine kinase 6 (Homo sapiens) (UniProt Q13882); settings: at 1 µM
[8] = target: Tyrosine-protein kinase BTK (Homo sapiens) (UniProt Q06187); settings: at 0.1 µM
[9] = target: Tyrosine-protein kinase BTK (Homo sapiens) (UniProt Q06187); settings: at 1 µM
[10] = target: Tyrosine-protein kinase CSK (Homo sapiens) (UniProt P41240); settings: at 0.1 µM
[11] = target: Tyrosine-protein kinase CSK (Homo sapiens) (UniProt P41240); settings: at 1 µM
[12] = target: T2, Discoidin domain-containing receptor 2 (Homo sapiens) (UniProt Q16832); settings: at 0.1 µM
T2 sequence (whole entry): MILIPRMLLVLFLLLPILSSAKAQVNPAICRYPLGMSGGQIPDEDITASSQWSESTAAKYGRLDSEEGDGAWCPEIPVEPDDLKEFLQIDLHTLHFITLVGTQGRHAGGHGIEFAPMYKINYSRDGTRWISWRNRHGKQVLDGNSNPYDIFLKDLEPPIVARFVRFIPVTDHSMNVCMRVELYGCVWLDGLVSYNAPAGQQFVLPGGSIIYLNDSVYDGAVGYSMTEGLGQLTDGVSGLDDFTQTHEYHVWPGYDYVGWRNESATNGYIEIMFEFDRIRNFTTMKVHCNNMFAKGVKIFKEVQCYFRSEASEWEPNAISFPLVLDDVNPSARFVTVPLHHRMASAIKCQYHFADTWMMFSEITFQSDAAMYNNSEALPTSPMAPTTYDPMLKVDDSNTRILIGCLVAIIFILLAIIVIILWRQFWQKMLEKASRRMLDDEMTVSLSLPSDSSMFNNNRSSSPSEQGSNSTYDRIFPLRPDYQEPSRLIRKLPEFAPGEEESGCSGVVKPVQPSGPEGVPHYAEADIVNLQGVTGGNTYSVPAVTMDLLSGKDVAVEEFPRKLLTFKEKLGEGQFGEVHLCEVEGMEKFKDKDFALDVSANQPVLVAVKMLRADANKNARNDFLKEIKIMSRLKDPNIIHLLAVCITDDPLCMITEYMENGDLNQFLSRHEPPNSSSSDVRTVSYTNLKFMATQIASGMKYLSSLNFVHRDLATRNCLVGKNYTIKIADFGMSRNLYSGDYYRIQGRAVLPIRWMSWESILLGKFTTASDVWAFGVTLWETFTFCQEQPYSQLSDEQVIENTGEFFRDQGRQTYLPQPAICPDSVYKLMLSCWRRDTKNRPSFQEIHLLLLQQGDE

[13] = target: T2, Discoidin domain-containing receptor 2 (Homo sapiens); settings: at 1 µM
[14] = target: Epidermal growth factor receptor (Homo sapiens) (UniProt P00533); settings: at 0.1 µM
[15] = target: Epidermal growth factor receptor (Homo sapiens) (UniProt P00533); settings: at 1 µM
[16] = tested on: Epidermal growth factor receptor (Homo sapiens), P00533 [L858R]; settings: at 0.1 µM
[17] = tested on: Epidermal growth factor receptor (Homo sapiens), P00533 [L858R]; settings: at 1 µM
[18] = tested on: Epidermal growth factor receptor (Homo sapiens), P00533 [L861Q]; settings: at 0.1 µM
[19] = tested on: Epidermal growth factor receptor (Homo sapiens), P00533 [L861Q]; settings: at 1 µM
[20] = tested on: Epidermal growth factor receptor (Homo sapiens), P00533 [T790M]; settings: at 0.1 µM
Epidermal growth factor receptor (Homo sapiens), P00533 [T790M], sequence (P00533 whole entry T790M): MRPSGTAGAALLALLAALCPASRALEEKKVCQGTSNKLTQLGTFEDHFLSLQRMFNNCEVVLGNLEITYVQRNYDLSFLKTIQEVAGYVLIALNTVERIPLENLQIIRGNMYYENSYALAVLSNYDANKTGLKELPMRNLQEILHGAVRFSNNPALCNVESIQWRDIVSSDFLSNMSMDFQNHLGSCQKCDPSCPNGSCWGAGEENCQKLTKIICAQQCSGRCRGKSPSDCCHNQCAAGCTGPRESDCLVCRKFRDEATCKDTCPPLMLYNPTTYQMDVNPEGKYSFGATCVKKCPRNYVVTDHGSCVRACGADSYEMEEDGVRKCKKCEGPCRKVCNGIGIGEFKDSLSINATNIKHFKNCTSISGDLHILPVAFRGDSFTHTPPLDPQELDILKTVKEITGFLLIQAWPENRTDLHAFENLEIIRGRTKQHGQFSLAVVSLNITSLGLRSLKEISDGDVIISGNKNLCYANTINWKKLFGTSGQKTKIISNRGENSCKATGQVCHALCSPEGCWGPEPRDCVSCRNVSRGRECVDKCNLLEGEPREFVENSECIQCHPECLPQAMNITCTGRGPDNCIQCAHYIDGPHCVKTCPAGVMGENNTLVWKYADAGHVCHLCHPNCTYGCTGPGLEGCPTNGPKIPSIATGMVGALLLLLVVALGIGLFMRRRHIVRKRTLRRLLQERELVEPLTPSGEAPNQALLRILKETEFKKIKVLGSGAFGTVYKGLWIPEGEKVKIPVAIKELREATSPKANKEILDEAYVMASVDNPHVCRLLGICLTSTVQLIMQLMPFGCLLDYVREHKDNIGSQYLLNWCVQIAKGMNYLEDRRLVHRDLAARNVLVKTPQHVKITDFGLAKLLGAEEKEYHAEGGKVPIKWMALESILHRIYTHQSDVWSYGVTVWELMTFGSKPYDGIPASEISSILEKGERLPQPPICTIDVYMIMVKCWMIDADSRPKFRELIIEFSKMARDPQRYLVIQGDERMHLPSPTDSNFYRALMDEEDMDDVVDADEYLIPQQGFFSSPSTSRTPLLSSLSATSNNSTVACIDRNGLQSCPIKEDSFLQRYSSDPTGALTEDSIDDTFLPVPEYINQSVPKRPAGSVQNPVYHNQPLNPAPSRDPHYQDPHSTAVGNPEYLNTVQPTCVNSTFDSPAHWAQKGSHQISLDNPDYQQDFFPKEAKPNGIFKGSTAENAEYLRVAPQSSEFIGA

Tyrosine-protein kinase receptor UFO (Homo sapiens), sequence (P30530 whole entry): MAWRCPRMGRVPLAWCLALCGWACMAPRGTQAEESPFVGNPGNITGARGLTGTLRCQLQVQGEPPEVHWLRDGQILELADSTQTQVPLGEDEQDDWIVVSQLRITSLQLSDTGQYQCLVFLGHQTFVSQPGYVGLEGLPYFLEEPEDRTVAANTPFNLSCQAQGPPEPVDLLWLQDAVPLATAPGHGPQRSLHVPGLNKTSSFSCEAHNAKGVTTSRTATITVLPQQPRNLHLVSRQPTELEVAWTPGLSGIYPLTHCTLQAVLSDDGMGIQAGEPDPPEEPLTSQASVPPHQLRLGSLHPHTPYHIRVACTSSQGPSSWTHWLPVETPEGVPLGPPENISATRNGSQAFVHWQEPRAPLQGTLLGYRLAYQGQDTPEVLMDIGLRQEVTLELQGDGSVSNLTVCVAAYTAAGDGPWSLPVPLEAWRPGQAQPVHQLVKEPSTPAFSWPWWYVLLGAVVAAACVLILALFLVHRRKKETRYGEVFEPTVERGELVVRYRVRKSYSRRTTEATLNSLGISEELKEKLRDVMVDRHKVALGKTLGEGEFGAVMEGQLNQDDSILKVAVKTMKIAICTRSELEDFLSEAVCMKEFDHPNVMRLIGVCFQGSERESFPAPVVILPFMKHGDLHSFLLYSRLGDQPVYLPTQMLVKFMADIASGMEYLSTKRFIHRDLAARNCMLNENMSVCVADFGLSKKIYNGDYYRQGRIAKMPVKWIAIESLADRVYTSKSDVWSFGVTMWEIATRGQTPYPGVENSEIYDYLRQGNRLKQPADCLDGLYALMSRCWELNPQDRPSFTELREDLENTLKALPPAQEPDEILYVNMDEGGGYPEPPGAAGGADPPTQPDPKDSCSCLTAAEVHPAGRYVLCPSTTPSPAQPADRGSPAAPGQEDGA
Tyrosine-protein kinase Blk (Homo sapiens), sequence (P51451 2-505 limits assumed): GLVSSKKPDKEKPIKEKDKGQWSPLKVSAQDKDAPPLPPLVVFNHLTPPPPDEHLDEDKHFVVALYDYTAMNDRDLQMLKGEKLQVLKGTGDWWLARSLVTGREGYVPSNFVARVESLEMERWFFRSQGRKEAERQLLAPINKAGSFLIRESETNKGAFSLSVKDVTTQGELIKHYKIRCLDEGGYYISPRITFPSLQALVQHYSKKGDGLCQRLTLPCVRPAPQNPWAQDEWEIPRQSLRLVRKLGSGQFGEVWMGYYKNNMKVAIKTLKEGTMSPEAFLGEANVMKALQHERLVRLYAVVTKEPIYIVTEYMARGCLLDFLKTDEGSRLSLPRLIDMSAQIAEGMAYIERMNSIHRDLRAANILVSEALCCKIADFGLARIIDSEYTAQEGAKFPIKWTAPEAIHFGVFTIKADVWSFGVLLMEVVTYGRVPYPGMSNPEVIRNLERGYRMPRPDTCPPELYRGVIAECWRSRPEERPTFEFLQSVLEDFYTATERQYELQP
Tyrosine-protein kinase BTK (Homo sapiens), sequence (Q06187 whole entry): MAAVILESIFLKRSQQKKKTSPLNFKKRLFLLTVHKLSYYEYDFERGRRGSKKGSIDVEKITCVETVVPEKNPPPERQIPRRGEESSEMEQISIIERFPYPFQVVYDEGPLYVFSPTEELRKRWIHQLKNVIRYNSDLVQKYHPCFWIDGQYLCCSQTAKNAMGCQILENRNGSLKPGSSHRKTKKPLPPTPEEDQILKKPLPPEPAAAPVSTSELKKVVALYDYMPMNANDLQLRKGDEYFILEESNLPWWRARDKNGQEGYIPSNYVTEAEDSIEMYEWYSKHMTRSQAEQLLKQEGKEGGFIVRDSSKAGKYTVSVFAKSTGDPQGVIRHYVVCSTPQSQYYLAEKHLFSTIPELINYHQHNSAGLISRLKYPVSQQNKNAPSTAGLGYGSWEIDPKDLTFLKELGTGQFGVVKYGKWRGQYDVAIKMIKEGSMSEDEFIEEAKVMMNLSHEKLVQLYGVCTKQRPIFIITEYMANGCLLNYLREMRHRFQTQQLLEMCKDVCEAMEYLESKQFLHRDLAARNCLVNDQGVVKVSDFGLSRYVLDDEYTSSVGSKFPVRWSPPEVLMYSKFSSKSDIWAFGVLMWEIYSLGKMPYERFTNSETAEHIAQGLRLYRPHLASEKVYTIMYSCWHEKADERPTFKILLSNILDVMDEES
Tyrosine-protein kinase CSK (Homo sapiens), sequence (P41240 2-450 limits assumed): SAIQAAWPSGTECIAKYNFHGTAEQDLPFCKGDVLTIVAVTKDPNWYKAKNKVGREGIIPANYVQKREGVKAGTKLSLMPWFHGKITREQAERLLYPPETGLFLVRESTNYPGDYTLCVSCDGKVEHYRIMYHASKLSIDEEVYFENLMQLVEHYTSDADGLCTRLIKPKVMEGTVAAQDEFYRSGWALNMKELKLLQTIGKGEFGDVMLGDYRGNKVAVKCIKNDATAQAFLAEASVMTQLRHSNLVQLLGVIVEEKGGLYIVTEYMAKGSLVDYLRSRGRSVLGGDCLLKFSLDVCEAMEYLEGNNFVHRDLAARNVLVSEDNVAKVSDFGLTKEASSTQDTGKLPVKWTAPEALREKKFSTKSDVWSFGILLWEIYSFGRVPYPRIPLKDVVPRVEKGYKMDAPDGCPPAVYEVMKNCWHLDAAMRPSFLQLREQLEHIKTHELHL
Epidermal growth factor receptor (Homo sapiens), P00533 [L858R], sequence (P00533 whole entry L858R): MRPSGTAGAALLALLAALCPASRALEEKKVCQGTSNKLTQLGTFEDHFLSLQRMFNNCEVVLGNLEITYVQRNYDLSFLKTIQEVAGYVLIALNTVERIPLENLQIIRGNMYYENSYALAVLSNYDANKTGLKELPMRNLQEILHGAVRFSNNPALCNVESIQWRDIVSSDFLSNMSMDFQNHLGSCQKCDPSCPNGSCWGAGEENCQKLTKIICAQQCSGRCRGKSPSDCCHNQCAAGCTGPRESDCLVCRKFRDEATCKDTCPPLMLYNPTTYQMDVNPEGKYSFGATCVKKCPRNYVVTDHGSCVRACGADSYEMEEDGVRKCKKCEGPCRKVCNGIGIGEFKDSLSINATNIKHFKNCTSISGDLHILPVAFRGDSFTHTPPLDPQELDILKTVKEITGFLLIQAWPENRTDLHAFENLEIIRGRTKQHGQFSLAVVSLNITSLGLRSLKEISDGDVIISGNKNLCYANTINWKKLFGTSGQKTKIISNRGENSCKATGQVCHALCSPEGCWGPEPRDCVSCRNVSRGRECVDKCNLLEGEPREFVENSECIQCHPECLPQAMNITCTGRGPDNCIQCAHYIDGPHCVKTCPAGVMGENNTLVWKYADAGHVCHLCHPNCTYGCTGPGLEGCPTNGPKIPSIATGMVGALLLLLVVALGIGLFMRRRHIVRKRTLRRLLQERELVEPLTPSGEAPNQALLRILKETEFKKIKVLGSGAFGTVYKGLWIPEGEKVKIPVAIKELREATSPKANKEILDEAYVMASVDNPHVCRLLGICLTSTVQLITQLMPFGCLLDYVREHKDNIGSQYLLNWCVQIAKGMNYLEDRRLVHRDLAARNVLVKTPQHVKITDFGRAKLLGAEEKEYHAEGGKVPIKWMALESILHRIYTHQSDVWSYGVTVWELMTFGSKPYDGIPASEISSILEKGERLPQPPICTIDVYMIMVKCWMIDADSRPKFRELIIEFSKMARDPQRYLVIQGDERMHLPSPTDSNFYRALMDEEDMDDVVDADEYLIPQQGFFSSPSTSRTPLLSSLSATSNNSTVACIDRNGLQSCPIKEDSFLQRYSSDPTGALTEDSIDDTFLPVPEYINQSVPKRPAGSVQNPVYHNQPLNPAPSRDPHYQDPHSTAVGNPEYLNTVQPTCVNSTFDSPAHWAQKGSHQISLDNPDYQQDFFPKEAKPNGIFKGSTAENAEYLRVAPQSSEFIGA

Row | SMILES | inhibition [1] | inhibition [2] | inhibition [3] | inhibition [4] | inhibition [5] | inhibition [6] | inhibition [7] | inhibition [8] | inhibition [9] | inhibition [10] | inhibition [11] | inhibition [12] | inhibition [13] | inhibition [14] | inhibition [15] | inhibition [16] | inhibition [17] | inhibition [18] | inhibition [19] | inhibition [20]
1 | NCc1ccc(-n2c(-c3nonc3N)nc3cnccc32)cc1 | -1.85% | 3.21% | 4.2% | 5.93% | 4.77% | 5.04% | 5.62% | -0.77% | 0.66% | 3.09% | 1.46% | 2.78% | 3.01% | 1.73% | 1.72% | 3.13% | 1.55% | 2.5% | 2.02% | 3.36%
2 | COc1cc(Nc2ncc(-c3ccccc3)o2)cc(OC)c1OC | -1.68% | 4.17% | 41.1% | 2.78% | 8.49% | 0.16% | 4.16% | -0.88% | 0.25% | -1.07% | -0.86% | 0.74% | 8.58% | 6.02% | 13.8% | -1.09% | -0.27% | 0.27% | 0.17% | 0.05%
3 | Nc1nccc(-c2c(-c3ccc(F)cc3)ncn2C2CCC(O)CC2)n1 (stereo not given) | 6.29% | 0.25% | 5.98% | -2.32% | 3.78% | 1.95% | 14% | -0.78% | 1.08% | -1.06% | -0.86% | -0.26% | 13.3% | 4.04% | 35.7% | 18.4% | 76.8% | 4.44% | 33.2% | -1.86%
4 | c1ccc(-c2n[nH]cc2-c2ccnc(-c3ccc(OCCN4CCOCC4)cc3)c2)nc1 | 10.8% | 1.62% | 1.61% | 2.19% | 0.44% | -5.63% | -2.62% | 0.21% | 6.66% | -3.84% | -4.36% | 7.59% | 7.75% | 3.33% | 6.67% | -2.03% | -1.71% | -0.15% | -2.39% | -0.02%
5 | NS(=O)(=O)c1ccc(N/N=C2\C(=O)Nc3ccc(-c4cnco4)cc32)cc1 | -1.27% | -1.23% | 10.4% | 0.98% | 5.77% | 3.53% | 4.99% | -4.28% | -2.57% | 2.16% | 4.17% | 1.59% | 2.15% | 9.52% | 12.9% | 2.54% | 6.44% | 2.45% | 4.95% | 0.19%
6 | COc1cc2ncn(-c3cc(OCCc4ccccc4)c(C(N)=O)s3)c2cc1OC | -2.35% | 1.59% | 6.17% | -0.54% | 3.43% | -0.83% | 4.33% | 1.12% | 0.02% | 2.97% | 2.94% | 0.75% | 2.48% | 7.08% | 7.65% | 2.45% | 9.43% | 0.8% | 0.3% | 0.19%
7 | CN(C)c1ccc2c(c1)/C(=C/Nc1ccc(S(N)(=O)=O)cc1)C(=O)N2 | 14.8% | 2.29% | 33.2% | -8.96% | 1.7% | 0.1% | 2.14% | -1.88% | -0.24% | 2.3% | 0.76% | 1.03% | 2.54% | 9.33% | 11.9% | 1.25% | 5.83% | 1.24% | 2.51% | 0.31%
8 | CCN(CC)Cc1ccc(Nc2nccc(-c3cnn4ncccc34)n2)cc1 | 16.3% | -0.3% | 1.7% | 2.63% | 10.8% | 3.93% | 15.7% | -3.74% | -0.83% | 1.79% | 8.18% | 1.64% | 4.24% | -1.99% | -1.76% | -0.85% | -1.39% | 1.51% | 1.54% | 0.54%
9 | COc1cc(Nc2ncc3c(C)nc(-c4cccc(C(F)(F)F)c4)n3n2)cc(OC)c1OC | -0.36% | 3.39% | 25.1% | -0.78% | 11.9% | 3.48% | 5.36% | 2.11% | 4.31% | 4.48% | 12.9% | 0.31% | 0.73% | -0.06% | 0.98% | 4.13% | 4.89% | 2.74% | 8.43% | 1.49%
10 | Cc1ccc(NC(=O)c2ccoc2)cc1-c1ccc(C(=O)NCC2CC2)cc1 | -2.93% | 1.47% | 3.07% | 3.34% | 1.66% | 0.58% | 4.58% | 0.36% | 0.35% | 1.61% | 0.18% | 1.48% | 2.43% | 3.14% | 6.36% | 3.23% | 1% | 0.74% | 0.37% | 1.63%
11 | CCc1ccc(Oc2nccc(-c3c(-c4ccc(F)cc4)ncn3C3CCNCC3)n2)cc1 | -3.44% | 2.31% | 4.68% | 5.07% | 6.03% | 2.72% | 2.5% | -0.17% | 0.53% | -0.21% | 10.3% | 1.91% | 3.52% | 2.21% | 7.66% | 3.05% | 15.9% | 1.97% | 5.92% | 0.57%
12 | FC(F)(F)c1cccc(Nc2nccc(-c3cnn4nc(-c5ccccc5)ccc34)n2)c1 | -4.33% | 0.07% | -0.26% | 1.76% | 0.63% | -1.81% | 2.26% | 0.03% | -0.49% | 4.19% | 1.44% | 0.05% | 2.08% | -0.78% | 0.92% | -0.7% | -0.57% | 1.2% | 0.07% | 1.28%
13 | COc1ccc(-c2ccc3c(NC(=O)C4CC4)n[nH]c3n2)cc1 | -2.35% | 1.52% | 2.8% | 3.4% | 2.59% | 0.93% | 2.88% | 0.22% | -0.23% | 0.42% | 4.87% | 0.86% | 0.84% | 0.14% | 0.71% | -1.64% | 3.91% | -0.19% | 2.45% | -0.2%
